Measurements reported in ChEMBL document CHEMBL1961873, “Compounds: GSK PKIS; Assays: Nanosyn kinase panel” (2012).

How the values were obtained:
[1] = biological target: T1, Inhibitor of nuclear factor kappa-B kinase subunit epsilon (Homo sapiens) (UniProt Q14164); conditions: at 1 µM;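 note: reported values are averaged percent inhibition figures against human IKKε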
T1 sequence (whole entry): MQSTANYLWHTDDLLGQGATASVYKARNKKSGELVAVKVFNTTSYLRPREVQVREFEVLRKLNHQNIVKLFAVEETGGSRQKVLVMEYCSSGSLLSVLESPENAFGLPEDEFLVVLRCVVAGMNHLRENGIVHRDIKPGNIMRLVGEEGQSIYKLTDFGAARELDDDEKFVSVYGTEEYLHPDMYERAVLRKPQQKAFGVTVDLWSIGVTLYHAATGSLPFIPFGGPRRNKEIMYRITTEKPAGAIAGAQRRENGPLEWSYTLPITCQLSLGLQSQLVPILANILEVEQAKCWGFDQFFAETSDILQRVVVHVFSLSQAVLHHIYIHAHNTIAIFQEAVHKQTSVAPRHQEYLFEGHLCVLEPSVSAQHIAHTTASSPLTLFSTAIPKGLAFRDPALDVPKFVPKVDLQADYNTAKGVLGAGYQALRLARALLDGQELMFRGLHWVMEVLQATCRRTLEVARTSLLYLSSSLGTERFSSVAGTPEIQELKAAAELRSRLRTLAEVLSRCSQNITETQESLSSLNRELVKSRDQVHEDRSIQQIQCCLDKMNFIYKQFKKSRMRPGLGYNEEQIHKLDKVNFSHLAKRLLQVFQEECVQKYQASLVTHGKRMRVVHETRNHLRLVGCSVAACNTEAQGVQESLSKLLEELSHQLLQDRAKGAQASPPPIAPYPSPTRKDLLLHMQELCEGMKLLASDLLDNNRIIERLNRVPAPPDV

[2] = biological target: T2, Serine/threonine-protein kinase Nek1 (Homo sapiens) (UniProt Q96PY6); conditions: at 0.1 µM
T2 sequence (whole entry): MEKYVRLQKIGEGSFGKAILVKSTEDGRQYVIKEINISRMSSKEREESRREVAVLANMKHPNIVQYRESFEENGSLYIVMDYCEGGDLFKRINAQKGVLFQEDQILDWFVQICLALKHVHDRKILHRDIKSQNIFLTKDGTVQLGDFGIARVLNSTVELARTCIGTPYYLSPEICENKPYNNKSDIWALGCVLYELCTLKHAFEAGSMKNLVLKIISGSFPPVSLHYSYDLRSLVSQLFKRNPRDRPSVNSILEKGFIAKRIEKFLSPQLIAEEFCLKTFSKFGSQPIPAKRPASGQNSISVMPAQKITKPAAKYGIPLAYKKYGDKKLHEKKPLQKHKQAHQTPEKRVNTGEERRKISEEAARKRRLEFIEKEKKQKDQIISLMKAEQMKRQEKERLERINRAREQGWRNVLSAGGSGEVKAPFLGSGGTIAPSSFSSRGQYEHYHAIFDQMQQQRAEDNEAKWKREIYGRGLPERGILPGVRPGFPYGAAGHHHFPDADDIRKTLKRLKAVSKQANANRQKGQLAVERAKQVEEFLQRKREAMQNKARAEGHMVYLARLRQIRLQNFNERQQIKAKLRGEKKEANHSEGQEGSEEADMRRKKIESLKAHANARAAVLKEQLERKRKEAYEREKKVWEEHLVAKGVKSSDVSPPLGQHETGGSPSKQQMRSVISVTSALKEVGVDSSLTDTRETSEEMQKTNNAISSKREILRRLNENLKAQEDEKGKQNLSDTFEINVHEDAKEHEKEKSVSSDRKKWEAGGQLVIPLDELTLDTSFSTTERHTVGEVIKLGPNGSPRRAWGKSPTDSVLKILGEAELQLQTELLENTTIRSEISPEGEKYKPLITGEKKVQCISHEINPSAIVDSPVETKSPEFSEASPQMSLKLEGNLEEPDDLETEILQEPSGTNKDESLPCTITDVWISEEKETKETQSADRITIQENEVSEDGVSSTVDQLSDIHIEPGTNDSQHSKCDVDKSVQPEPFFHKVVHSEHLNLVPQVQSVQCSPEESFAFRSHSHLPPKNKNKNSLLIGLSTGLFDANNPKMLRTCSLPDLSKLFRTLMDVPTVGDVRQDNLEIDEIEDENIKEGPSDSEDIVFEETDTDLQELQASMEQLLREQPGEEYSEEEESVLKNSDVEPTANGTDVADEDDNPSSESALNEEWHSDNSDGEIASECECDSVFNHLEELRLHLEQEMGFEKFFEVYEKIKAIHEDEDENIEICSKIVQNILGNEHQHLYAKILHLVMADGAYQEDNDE

[3] = biological target: T2, Serine/threonine-protein kinase Nek1 (Homo sapiens); conditions: at 1 µM
[4] = biological target: T3, Serine/threonine-protein kinase Nek2 (Homo sapiens) (UniProt P51955); conditions: at 0.1 µM
T3 sequence (whole entry): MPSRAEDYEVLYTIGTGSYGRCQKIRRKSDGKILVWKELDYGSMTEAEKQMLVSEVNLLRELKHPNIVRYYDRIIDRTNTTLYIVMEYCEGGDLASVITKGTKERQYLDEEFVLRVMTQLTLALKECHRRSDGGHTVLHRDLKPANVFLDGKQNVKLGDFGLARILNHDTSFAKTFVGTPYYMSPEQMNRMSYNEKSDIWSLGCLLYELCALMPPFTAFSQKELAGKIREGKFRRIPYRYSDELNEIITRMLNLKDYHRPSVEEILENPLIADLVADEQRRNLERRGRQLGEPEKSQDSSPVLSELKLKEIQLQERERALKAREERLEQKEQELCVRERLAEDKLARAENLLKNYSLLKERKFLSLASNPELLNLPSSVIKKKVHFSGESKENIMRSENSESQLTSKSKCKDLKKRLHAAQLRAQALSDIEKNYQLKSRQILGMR

[5] = biological target: T3, Serine/threonine-protein kinase Nek2 (Homo sapiens); conditions: at 1 µM
[6] = biological target: Serine/threonine-protein kinase Nek6 (Homo sapiens) (UniProt Q9HC98); conditions: at 0.1 µM
[7] = biological target: Serine/threonine-protein kinase Nek6 (Homo sapiens) (UniProt Q9HC98); conditions: at 1 µM
[8] = biological target: Serine/threonine-protein kinase Nek7 (Homo sapiens) (UniProt Q8TDX7); conditions: at 0.1 µM
[9] = biological target: Serine/threonine-protein kinase Nek7 (Homo sapiens) (UniProt Q8TDX7); conditions: at 1 µM
[10] = biological target: T4, Serine/threonine-protein kinase Nek9 (Homo sapiens) (UniProt Q8TD19); conditions: at 0.1 µM
T4 sequence (whole entry): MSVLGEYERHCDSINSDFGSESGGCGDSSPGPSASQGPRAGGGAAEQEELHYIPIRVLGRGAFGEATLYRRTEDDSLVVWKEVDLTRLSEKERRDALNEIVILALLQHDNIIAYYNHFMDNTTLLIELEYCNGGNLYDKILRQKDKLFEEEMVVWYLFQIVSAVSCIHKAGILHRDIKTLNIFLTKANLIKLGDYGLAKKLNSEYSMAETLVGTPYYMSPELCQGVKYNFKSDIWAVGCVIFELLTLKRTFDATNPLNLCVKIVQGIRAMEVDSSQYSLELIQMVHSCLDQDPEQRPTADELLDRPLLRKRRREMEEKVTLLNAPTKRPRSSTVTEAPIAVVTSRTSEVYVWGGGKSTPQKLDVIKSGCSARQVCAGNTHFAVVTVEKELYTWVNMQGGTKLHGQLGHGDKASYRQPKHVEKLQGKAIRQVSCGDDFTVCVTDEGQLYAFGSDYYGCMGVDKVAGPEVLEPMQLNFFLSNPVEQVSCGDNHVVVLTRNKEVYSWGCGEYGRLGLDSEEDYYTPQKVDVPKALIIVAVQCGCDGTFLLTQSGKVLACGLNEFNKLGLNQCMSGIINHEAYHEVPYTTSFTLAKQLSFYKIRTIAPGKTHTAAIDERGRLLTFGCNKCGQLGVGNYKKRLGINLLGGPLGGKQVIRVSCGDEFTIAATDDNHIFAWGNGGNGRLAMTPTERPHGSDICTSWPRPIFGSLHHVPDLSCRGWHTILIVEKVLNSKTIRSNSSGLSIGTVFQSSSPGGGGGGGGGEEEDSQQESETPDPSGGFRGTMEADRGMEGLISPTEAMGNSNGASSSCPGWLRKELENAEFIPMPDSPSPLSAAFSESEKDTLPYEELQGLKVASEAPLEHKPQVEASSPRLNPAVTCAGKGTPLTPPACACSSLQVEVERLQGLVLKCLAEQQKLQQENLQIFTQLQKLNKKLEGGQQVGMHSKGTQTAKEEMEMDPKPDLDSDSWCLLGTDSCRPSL

[11] = biological target: T4, Serine/threonine-protein kinase Nek9 (Homo sapiens); conditions: at 1 µM
[12] = biological target: Serine/threonine-protein kinase PLK1 (Homo sapiens) (UniProt P53350); conditions: at 0.1 µM
[13] = biological target: Serine/threonine-protein kinase PLK1 (Homo sapiens) (UniProt P53350); conditions: at 1 µM
[14] = biological target: T5, Dual specificity protein kinase TTK (Homo sapiens) (UniProt P33981); conditions: at 0.1 µM
T5 sequence (whole entry): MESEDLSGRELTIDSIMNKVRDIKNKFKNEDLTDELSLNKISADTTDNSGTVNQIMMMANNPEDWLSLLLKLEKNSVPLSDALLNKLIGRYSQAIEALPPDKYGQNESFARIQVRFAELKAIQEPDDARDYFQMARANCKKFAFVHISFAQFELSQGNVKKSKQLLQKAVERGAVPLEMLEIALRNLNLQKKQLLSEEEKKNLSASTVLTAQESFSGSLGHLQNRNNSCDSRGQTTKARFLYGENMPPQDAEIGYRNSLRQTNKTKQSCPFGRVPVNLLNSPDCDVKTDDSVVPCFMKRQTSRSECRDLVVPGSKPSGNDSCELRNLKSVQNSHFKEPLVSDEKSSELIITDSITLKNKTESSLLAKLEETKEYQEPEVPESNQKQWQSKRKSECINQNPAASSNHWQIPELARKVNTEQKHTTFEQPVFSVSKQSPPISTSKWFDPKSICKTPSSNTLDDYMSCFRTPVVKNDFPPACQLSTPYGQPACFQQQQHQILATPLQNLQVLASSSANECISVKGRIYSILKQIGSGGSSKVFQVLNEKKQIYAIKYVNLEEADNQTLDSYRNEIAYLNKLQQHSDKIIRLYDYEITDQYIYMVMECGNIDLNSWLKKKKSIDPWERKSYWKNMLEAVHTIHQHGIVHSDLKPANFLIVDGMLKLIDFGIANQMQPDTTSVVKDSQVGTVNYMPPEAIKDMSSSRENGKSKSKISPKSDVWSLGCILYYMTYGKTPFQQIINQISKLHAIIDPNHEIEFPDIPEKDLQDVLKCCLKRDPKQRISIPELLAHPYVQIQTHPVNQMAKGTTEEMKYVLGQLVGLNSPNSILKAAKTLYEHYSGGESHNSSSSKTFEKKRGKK

[15] = test system: T6, Receptor-type tyrosine-protein kinase FLT3 (Homo sapiens), P36888 [D835Y]; conditions: at 1 µM
T6 sequence (whole entry): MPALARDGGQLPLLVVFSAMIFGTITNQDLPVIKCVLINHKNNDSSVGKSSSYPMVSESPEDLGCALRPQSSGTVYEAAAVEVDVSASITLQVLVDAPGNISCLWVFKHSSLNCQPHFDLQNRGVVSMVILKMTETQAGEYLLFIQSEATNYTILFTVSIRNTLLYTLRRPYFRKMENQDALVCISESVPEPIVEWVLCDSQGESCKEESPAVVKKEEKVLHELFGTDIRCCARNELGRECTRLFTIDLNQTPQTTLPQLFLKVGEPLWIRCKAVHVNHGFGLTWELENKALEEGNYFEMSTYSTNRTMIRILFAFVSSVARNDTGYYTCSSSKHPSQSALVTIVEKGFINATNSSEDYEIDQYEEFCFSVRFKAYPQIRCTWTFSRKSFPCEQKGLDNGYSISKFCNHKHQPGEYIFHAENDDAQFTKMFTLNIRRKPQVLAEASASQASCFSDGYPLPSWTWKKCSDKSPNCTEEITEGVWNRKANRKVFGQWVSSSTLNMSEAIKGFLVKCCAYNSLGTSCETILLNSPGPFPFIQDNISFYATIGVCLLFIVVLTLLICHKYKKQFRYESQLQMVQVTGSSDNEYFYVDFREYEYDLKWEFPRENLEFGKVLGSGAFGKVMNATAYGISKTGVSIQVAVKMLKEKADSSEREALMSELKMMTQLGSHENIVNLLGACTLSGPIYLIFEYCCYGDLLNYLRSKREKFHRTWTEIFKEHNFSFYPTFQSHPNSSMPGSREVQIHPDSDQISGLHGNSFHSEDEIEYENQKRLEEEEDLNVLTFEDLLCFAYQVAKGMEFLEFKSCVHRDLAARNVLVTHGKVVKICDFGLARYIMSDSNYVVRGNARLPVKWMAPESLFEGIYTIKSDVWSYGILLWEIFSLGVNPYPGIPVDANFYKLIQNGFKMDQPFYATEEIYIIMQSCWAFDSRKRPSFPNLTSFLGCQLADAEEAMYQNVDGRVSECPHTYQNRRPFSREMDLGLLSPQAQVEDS

[16] = biological target: Vascular endothelial growth factor receptor 3 (Homo sapiens) (UniProt P35916); conditions: at 0.1 µM
[17] = biological target: Vascular endothelial growth factor receptor 3 (Homo sapiens) (UniProt P35916); conditions: at 1 µM
[18] = biological target: Macrophage colony-stimulating factor 1 receptor (Homo sapiens) (UniProt P07333); conditions: at 0.1 µM
[19] = biological target: Macrophage colony-stimulating factor 1 receptor (Homo sapiens) (UniProt P07333); conditions: at 1 µM
[20] = biological target: Tyrosine-protein kinase Fyn (Homo sapiens) (UniProt P06241); conditions: at 0.1 µM
Tyrosine-protein kinase Fyn (Homo sapiens), sequence (P06241 2-537 limits assumed): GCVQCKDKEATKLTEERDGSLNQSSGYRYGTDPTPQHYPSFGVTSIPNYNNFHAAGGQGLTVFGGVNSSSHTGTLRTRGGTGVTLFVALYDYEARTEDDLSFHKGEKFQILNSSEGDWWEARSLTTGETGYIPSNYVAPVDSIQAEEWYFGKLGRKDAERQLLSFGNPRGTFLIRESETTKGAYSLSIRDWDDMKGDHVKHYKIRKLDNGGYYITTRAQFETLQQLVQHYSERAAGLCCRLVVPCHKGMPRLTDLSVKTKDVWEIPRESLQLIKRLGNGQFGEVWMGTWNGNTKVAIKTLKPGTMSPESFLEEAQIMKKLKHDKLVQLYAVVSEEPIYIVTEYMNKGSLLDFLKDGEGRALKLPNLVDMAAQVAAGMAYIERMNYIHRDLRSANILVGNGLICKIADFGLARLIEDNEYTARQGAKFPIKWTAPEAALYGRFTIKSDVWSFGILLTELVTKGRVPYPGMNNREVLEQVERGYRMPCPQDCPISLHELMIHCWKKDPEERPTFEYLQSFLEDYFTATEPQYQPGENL

Serine/threonine-protein kinase Nek6 (Homo sapiens), sequence (Q9HC98 whole entry): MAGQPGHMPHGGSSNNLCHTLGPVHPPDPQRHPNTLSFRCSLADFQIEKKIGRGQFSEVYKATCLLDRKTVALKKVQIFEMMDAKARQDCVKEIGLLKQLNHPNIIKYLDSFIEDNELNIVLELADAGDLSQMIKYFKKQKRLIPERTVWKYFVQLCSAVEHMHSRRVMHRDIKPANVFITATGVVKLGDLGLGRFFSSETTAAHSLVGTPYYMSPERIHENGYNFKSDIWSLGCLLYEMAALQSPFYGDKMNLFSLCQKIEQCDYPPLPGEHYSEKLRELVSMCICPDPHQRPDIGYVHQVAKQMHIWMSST
Serine/threonine-protein kinase PLK1 (Homo sapiens), sequence (P53350 whole entry): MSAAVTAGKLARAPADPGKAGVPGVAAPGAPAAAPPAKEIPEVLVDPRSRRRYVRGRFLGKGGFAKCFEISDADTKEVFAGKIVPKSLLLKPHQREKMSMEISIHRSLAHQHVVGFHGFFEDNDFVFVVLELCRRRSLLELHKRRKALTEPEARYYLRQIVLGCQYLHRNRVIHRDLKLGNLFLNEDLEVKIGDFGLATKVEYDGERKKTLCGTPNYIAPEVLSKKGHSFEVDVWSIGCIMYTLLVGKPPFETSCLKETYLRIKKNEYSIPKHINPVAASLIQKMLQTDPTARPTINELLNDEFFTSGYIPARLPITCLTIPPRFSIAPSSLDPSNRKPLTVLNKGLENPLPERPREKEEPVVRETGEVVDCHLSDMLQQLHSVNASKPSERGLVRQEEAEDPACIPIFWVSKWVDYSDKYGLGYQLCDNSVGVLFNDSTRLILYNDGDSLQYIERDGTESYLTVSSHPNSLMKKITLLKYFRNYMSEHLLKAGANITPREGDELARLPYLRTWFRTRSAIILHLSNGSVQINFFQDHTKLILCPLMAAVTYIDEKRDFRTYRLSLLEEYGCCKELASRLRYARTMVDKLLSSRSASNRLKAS
Serine/threonine-protein kinase Nek7 (Homo sapiens), sequence (Q8TDX7 whole entry, looked up): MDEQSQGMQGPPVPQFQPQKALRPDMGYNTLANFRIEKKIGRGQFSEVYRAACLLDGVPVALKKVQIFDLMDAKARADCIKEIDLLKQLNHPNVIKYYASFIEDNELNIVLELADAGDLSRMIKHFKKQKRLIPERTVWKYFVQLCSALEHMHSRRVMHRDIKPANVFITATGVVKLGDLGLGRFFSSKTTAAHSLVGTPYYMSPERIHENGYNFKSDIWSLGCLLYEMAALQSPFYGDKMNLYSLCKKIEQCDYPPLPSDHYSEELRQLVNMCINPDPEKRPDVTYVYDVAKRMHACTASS
Vascular endothelial growth factor receptor 3 (Homo sapiens), sequence (P35916 whole entry): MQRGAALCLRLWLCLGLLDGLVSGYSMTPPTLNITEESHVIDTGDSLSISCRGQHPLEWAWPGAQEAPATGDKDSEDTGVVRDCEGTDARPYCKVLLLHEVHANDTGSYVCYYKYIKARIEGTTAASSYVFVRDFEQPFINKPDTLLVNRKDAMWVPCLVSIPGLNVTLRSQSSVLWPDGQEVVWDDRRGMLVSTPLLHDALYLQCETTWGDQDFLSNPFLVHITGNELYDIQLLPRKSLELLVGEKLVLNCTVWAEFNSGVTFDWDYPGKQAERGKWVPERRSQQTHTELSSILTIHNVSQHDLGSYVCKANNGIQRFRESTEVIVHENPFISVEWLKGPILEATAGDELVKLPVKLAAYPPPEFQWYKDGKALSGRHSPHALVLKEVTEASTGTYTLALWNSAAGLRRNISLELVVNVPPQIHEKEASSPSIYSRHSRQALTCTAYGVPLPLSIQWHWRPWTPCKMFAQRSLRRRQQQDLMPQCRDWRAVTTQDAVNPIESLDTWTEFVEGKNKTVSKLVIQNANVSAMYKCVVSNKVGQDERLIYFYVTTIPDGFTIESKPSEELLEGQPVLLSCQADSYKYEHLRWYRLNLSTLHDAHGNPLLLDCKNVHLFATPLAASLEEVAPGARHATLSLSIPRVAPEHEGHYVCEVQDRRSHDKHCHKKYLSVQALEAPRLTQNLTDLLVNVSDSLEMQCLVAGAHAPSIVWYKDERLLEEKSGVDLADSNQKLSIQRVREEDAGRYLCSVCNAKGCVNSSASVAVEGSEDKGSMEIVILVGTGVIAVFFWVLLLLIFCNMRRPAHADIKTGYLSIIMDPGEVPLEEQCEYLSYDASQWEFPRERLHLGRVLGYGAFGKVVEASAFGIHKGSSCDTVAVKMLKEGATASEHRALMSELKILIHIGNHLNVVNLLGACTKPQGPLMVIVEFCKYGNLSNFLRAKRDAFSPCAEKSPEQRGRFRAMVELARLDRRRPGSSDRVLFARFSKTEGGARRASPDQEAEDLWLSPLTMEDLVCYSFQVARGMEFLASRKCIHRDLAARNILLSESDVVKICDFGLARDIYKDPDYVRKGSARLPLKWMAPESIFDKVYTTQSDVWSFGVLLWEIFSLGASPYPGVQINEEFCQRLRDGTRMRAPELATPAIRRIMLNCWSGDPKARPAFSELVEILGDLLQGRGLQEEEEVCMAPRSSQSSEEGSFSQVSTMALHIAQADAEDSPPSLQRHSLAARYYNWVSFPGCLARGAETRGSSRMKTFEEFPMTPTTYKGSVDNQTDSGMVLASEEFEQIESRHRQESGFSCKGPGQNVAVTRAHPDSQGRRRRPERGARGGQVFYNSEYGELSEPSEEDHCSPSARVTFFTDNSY
Macrophage colony-stimulating factor 1 receptor (Homo sapiens), sequence (P07333 whole entry): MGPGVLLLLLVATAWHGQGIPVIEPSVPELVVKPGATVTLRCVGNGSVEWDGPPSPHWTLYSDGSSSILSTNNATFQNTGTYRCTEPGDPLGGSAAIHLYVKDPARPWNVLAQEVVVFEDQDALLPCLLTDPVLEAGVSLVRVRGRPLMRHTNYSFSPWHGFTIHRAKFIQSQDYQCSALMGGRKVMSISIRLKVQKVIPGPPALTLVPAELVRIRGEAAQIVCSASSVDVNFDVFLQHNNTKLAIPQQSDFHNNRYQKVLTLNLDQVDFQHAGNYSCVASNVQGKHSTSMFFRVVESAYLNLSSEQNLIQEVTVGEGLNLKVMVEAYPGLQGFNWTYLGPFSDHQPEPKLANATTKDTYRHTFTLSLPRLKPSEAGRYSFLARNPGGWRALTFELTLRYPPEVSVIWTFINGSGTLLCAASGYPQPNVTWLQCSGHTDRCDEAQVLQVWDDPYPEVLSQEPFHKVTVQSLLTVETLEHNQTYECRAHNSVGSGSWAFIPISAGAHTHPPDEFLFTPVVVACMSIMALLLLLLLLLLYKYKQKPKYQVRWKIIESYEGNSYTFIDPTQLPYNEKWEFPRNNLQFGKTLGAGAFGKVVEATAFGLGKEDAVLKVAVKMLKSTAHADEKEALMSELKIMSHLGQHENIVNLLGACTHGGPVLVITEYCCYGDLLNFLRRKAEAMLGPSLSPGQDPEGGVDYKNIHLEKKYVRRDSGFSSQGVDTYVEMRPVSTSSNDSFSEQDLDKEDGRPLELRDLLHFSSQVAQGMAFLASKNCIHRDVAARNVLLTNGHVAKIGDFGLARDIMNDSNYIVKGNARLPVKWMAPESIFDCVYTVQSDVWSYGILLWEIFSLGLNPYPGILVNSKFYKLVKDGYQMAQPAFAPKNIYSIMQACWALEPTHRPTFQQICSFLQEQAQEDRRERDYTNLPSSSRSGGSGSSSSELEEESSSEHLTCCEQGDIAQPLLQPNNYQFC

| SMILES | inhibition [1] [%] | inhibition [2] [%] | inhibition [3] [%] | inhibition [4] [%] | inhibition [5] [%] | inhibition [6] [%] | inhibition [7] [%] | inhibition [8] [%] | inhibition [9] [%] | inhibition [10] [%] | inhibition [11] [%] | inhibition [12] [%] | inhibition [13] [%] | inhibition [14] [%] | inhibition [15] [%] | inhibition [16] [%] | inhibition [17] [%] | inhibition [18] [%] | inhibition [19] [%] | inhibition [20] [%] |
| --- | --- | --- | --- | --- | --- | --- | --- | --- | --- | --- | --- | --- | --- | --- | --- | --- | --- | --- | --- | --- |
| COc1ccc(-c2nn3ncccc3c2-c2ccnc(Nc3ccc4c(c3)OCCO4)n2)cc1 | -0.27 | 0.11 | 2.9 | -0.55 | 3.9 | -0.41 | 0.26 | 2.18 | 1.38 | 6.4 | 8.39 | 2.68 | 2.45 | 4.08 | 0.07 | 8.62 | 56.4 | 19.6 | 66.8 | 5.65 |
| COc1ccc(CNC(=O)c2ccc(-c3cc(-c4nnc(C)o4)ccc3C)cc2)cc1 | 3.56 | 3.38 | 1.51 | 1.12 | 3.44 | -0.69 | 4.26 | 1.72 | -1.14 | 1.2 | 6.3 | 2.95 | 1.61 | 1.98 | -2.55 | -1.03 | -1.53 | 1.47 | 0.46 | 0.71 |
